Measured values from article PMC9911399, “Two distinct binding modes provide the RNA-binding protein RbFox with extraordinary sequence specificity”.
Numbering of substitutions follows the chain as printed; changes in the protein carry UniProt numbers. Whole data set: some 16,000 sequences, median “ka relative to ugcaugu” near 0.0091, cut for the highest 2% near 0.032. For the sample, the highest values were picked, then their nearest neighbours and some sequences at random.

T1: RBFOX1 RRM (Homo sapiens, UniProt Q9NWB1 109-208)
T1 sequence: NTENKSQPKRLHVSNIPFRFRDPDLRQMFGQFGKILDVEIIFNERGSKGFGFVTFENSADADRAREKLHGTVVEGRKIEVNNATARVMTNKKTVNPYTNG

B1: CGUGGUC (DNA:RNA)
RNA: GGGAGACCGGAAUUCAGAUUGUCCCGUGGUCUUAAAUCCCGUCGUAGCCACCA
DNA 1: CAATCTGAATTCCGGTCTCCC
DNA 2: TGGTGGCTACGACGGGATT
B2: UCUGCGG (DNA:RNA)
RNA: B1 RNA with C25U, G26C, G29C, U30G, C31G
DNA 1: CAATCTGAATTCCGGTCTCCC
DNA 2: TGGTGGCTACGACGGGATT
B3: AAAACGU (DNA:RNA)
RNA: GGGAGACCGGAAUUCAGAUUGUCCAAAACGUUUAAAUCCCGUCGUAGCCACCA
DNA 1: CAATCTGAATTCCGGTCTCCC
DNA 2: TGGTGGCTACGACGGGATT
B4: AGUCCGC (DNA:RNA)
RNA: B3 RNA with A26G, A27U, A28C, U31C
DNA 1: CAATCTGAATTCCGGTCTCCC
DNA 2: TGGTGGCTACGACGGGATT
B5: GUUAAUG (DNA:RNA)
RNA: B1 RNA with C25G, G26U, G28A, G29A, C31G
DNA 1: CAATCTGAATTCCGGTCTCCC
DNA 2: TGGTGGCTACGACGGGATT
B6: GAGAAUG (DNA:RNA)
RNA: B3 RNA with A25G, A27G, C29A, G30U, U31G
DNA 1: CAATCTGAATTCCGGTCTCCC
DNA 2: TGGTGGCTACGACGGGATT
B7: GUGAAUC (DNA:RNA)
RNA: B1 RNA with C25G, G26U, U27G, G28A, G29A
DNA 1: CAATCTGAATTCCGGTCTCCC
DNA 2: TGGTGGCTACGACGGGATT
B8: GUGACCG (DNA:RNA)
RNA: B3 RNA with A25G, A26U, A27G, G30C, U31G
DNA 1: CAATCTGAATTCCGGTCTCCC
DNA 2: TGGTGGCTACGACGGGATT
B9: GCGAAUC (DNA:RNA)
RNA: B1 RNA with C25G, G26C, U27G, G28A, G29A
DNA 1: CAATCTGAATTCCGGTCTCCC
DNA 2: TGGTGGCTACGACGGGATT
B10: GAGAUUG (DNA:RNA)
RNA: B3 RNA with A25G, A27G, C29U, G30U, U31G
DNA 1: CAATCTGAATTCCGGTCTCCC
DNA 2: TGGTGGCTACGACGGGATT
B11: GGAAAUG (DNA:RNA)
RNA: B3 RNA with A25G, A26G, C29A, G30U, U31G
DNA 1: CAATCTGAATTCCGGTCTCCC
DNA 2: TGGTGGCTACGACGGGATT
B12: GGGAAUG (DNA:RNA)
RNA: B1 RNA with C25G, U27G, G28A, G29A, C31G
DNA 1: CAATCTGAATTCCGGTCTCCC
DNA 2: TGGTGGCTACGACGGGATT
B13: GCGCGAA (DNA:RNA)
RNA: B1 RNA with C25G, G26C, U27G, G28C, U30A, C31A
DNA 1: CAATCTGAATTCCGGTCTCCC
DNA 2: TGGTGGCTACGACGGGATT
B14: GUGAAUG (DNA:RNA)
RNA: B3 RNA with A25G, A26U, A27G, C29A, G30U, U31G
DNA 1: CAATCTGAATTCCGGTCTCCC
DNA 2: TGGTGGCTACGACGGGATT
B15: GAGACCG (DNA:RNA)
RNA: B3 RNA with A25G, A27G, G30C, U31G
DNA 1: CAATCTGAATTCCGGTCTCCC
DNA 2: TGGTGGCTACGACGGGATT
B16: GCGAAUG (DNA:RNA)
RNA: B3 RNA with A25G, A26C, A27G, C29A, G30U, U31G
DNA 1: CAATCTGAATTCCGGTCTCCC
DNA 2: TGGTGGCTACGACGGGATT
B17: UGACAAG (DNA:RNA)
RNA: B3 RNA with A25U, A26G, A28C, C29A, G30A, U31G
DNA 1: CAATCTGAATTCCGGTCTCCC
DNA 2: TGGTGGCTACGACGGGATT
B18: ACGCUGG (DNA:RNA)
RNA: B3 RNA with A26C, A27G, A28C, C29U, U31G
DNA 1: CAATCTGAATTCCGGTCTCCC
DNA 2: TGGTGGCTACGACGGGATT
B19: UGGCAAU (DNA:RNA)
RNA: B3 RNA with A25U, A26G, A27G, A28C, C29A, G30A
DNA 1: CAATCTGAATTCCGGTCTCCC
DNA 2: TGGTGGCTACGACGGGATT
B20: CACCCCG (DNA:RNA)
RNA: B3 RNA with A25C, A27C, A28C, G30C, U31G
DNA 1: CAATCTGAATTCCGGTCTCCC
DNA 2: TGGTGGCTACGACGGGATT
B21: CUUGCCC (DNA:RNA)
RNA: B1 RNA with G26U, G29C, U30C
DNA 1: CAATCTGAATTCCGGTCTCCC
DNA 2: TGGTGGCTACGACGGGATT
B22: CAAUCGU (DNA:RNA)
RNA: B3 RNA with A25C, A28U
DNA 1: CAATCTGAATTCCGGTCTCCC
DNA 2: TGGTGGCTACGACGGGATT
B23: ACUUACA (DNA:RNA)
RNA: B3 RNA with A26C, A27U, A28U, C29A, G30C, U31A
DNA 1: CAATCTGAATTCCGGTCTCCC
DNA 2: TGGTGGCTACGACGGGATT
B24: CACUUGG (DNA:RNA)
RNA: B3 RNA with A25C, A27C, A28U, C29U, U31G
DNA 1: CAATCTGAATTCCGGTCTCCC
DNA 2: TGGTGGCTACGACGGGATT
B25: UCGAUUG (DNA:RNA)
RNA: B3 RNA with A25U, A26C, A27G, C29U, G30U, U31G
DNA 1: CAATCTGAATTCCGGTCTCCC
DNA 2: TGGTGGCTACGACGGGATT
B26: GGAAUGU (DNA:RNA)
RNA: B3 RNA with A25G, A26G, C29U
DNA 1: CAATCTGAATTCCGGTCTCCC
DNA 2: TGGTGGCTACGACGGGATT
B27: UCGAAUG (DNA:RNA)
RNA: B3 RNA with A25U, A26C, A27G, C29A, G30U, U31G
DNA 1: CAATCTGAATTCCGGTCTCCC
DNA 2: TGGTGGCTACGACGGGATT
B28: GUAAUGU (DNA:RNA)
RNA: B3 RNA with A25G, A26U, C29U
DNA 1: CAATCTGAATTCCGGTCTCCC
DNA 2: TGGTGGCTACGACGGGATT
B29: CGUAAUG (DNA:RNA)
RNA: B1 RNA with G28A, G29A, C31G
DNA 1: CAATCTGAATTCCGGTCTCCC
DNA 2: TGGTGGCTACGACGGGATT
B30: UCGAAUC (DNA:RNA)
RNA: B1 RNA with C25U, G26C, U27G, G28A, G29A
DNA 1: CAATCTGAATTCCGGTCTCCC
DNA 2: TGGTGGCTACGACGGGATT
B31: AGGAUUG (DNA:RNA)
RNA: B3 RNA with A26G, A27G, C29U, G30U, U31G
DNA 1: CAATCTGAATTCCGGTCTCCC
DNA 2: TGGTGGCTACGACGGGATT
B32: CGGAAUG (DNA:RNA)
RNA: B1 RNA with U27G, G28A, G29A, C31G
DNA 1: CAATCTGAATTCCGGTCTCCC
DNA 2: TGGTGGCTACGACGGGATT
B33: GUAAAUG (DNA:RNA)
RNA: B3 RNA with A25G, A26U, C29A, G30U, U31G
DNA 1: CAATCTGAATTCCGGTCTCCC
DNA 2: TGGTGGCTACGACGGGATT
B34: AGGAAUG (DNA:RNA)
RNA: B3 RNA with A26G, A27G, C29A, G30U, U31G
DNA 1: CAATCTGAATTCCGGTCTCCC
DNA 2: TGGTGGCTACGACGGGATT
B35: AGGAAUC (DNA:RNA)
RNA: B1 RNA with C25A, U27G, G28A, G29A
DNA 1: CAATCTGAATTCCGGTCTCCC
DNA 2: TGGTGGCTACGACGGGATT
B36: CGUCCGU (DNA:RNA)
RNA: B3 RNA with A25C, A26G, A27U, A28C
DNA 1: CAATCTGAATTCCGGTCTCCC
DNA 2: TGGTGGCTACGACGGGATT

Molecular target: T1, RBFOX1 RRM
Test: EMSA; HiTS-Eq, 1 nM pool, 10 min; buffer printed only for the single-RNA assays: 10 mM Tris pH 7.5, 150 mM NaCl, 3.4 mM EDTA, 0.001% NP-40, 30 C
Conditions: tags: His6 N-terminal (pET28a); label: 5' 32P
Outline: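 Purified wild-type or mutant RbFox RRM at increasing concentrations was equilibrated with 1 nM of 5′-radiolabelled RNA carrying 7 randomized nucleotides for 10 min in 50 µL. Unbound RNA was separated by 8% native PAGE and sequenced. Relative association constants came from read-count changes of each RNA species compared with the control reaction, normalised to the cognate motif.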

| Binder | binding signal |
| --- | --- |
| B1 | 0.017 KA relative to UGCAUGU |
| B2 | 0.0178 KA relative to UGCAUGU |
| B3 | 0.000755 KA relative to UGCAUGU |
| B4 | 0.0128 KA relative to UGCAUGU |
| B5 | 0.0118 KA relative to UGCAUGU |
| B6 | 0.0321 KA relative to UGCAUGU |
| B7 | 0.0142 KA relative to UGCAUGU |
| B8 | 0.0167 KA relative to UGCAUGU |
| B9 | 0.0124 KA relative to UGCAUGU |
| B10 | 0.019 KA relative to UGCAUGU |
| B11 | 0.0124 KA relative to UGCAUGU |
| B12 | 0.0951 KA relative to UGCAUGU |
| B13 | 0.0104 KA relative to UGCAUGU |
| B14 | 0.0355 KA relative to UGCAUGU |
| B15 | 0.00974 KA relative to UGCAUGU |
| B16 | 0.0369 KA relative to UGCAUGU |
| B17 | 0.0143 KA relative to UGCAUGU |
| B18 | 0.0175 KA relative to UGCAUGU |

| Binder | binding signal |
| --- | --- |
| B19 | 0.0132 KA relative to UGCAUGU |
| B20 | 0.002 KA relative to UGCAUGU |
| B21 | 0.00752 KA relative to UGCAUGU |
| B22 | 0.00595 KA relative to UGCAUGU |
| B23 | 0.00166 KA relative to UGCAUGU |
| B24 | 0.0107 KA relative to UGCAUGU |
| B25 | 0.0206 KA relative to UGCAUGU |
| B26 | 0.0563 KA relative to UGCAUGU |
| B27 | 0.0323 KA relative to UGCAUGU |
| B28 | 0.0122 KA relative to UGCAUGU |
| B29 | 0.0127 KA relative to UGCAUGU |
| B30 | 0.0109 KA relative to UGCAUGU |
| B31 | 0.0293 KA relative to UGCAUGU |
| B32 | 0.0596 KA relative to UGCAUGU |
| B33 | 0.00894 KA relative to UGCAUGU |
| B34 | 0.0471 KA relative to UGCAUGU |
| B35 | 0.0141 KA relative to UGCAUGU |
| B36 | 0.0125 KA relative to UGCAUGU |
